This passage reports binding signal results from PMC12864922, “TDP-43 directly inhibits mRNA accumulation in neurites through modulation of mRNA stability”.

The chains are these.
B1: ENSMUSG00000042529.153|Kcnj12 (ssRNA)
RNA: GGGAGUUCUACAGUCCGACGAUCGCUUCGAUAUCCGCAUGCUAAUAGGAAACACCAGAGUGGGUGCUUCUUAGAAAAGGACACUCAGGAAAUUAGUAUGGGGUCUGGGUCCCACAUCCCCAGGAAGUGGGUCAGCCCCACGUCCCCCGCUGGACUCACAGCUUGAGUUGUGCCUUAGAGACUCUGGUUGUCUGGCUUCCGUCAUUUCUGGUUUUCUCAGACUUGUUUAAUCUUUCCCUACUGCCCUAAGUCCACUCAUGAAGCUCCCCAGGCCCUUCUGAGAUUGCAGAGGCUGCUUGCUCAUCUCUUGCGGUCGCACUAGUGUGGAAUUCUCGGGUGUCAAGG
B2: ENSMUSG00000058297.8|Spock2 (ssRNA)
RNA: GGGAGUUCUACAGUCCGACGAUCGCUUCGAUAUCCGCAUGCUAGGCCGAGGAGGAGGAGGGUGAGGCGGGUGAGGCAGAUGAUGGAGGCUACAUCUGGUAGAUAGCCCUCGACGGCCUCGGCAGGCCAGGGUGCCGACGGCCAGAAAGACAGGCCAGAAGAGACCUGGACAACAGCAGGCAACUUAGCAAAUGGAUCCGGAAGUCAGUGCGGAGGACCCUGGCUCCAGUGGGGGAGGACUGGGGAGUGUGGCUUGUGUGUAUGUGUGAUAUGAGAUGUGUGUGUAUGAUGUGAGAUGUGAGUGCUCUUGCGGUCGCACUAGUGUGGAAUUCUCGGGUGUCAAGG
B3: ENSMUSG00000058297.7|Spock2 (ssRNA)
RNA: GGGAGUUCUACAGUCCGACGAUCGCUUCGAUAUCCGCAUGCUAGGAGGAGGCCGAGGAGGAGGAGGGUGAGGCGGGUGAGGCAGAUGAUGGAGGCUACAUCUGGUAGAUAGCCCUCGACGGCCUCGGCAGGCCAGGGUGCCGACGGCCAGAAAGACAGGCCAGAAGAGACCUGGACAACAGCAGGCAACUUAGCAAAUGGAUCCGGAAGUCAGUGCGGAGGACCCUGGCUCCAGUGGGGGAGGACUGGGGAGUGUGGCUUGUGUGUAUGUGUGAUAUGAGAUGUGUGUGUAUGAUGUGAGAUGCUCUUGCGGUCGCACUAGUGUGGAAUUCUCGGGUGUCAAGG
B4: ENSMUSG00000058297.9|Spock2|197:201;205:218;227:238;252:258 (ssRNA)
RNA: GGGAGUUCUACAGUCCGACGAUCGCUUCGAUAUCCGCAUGCUAGGAGGAGGAGGGUGAGGCGGGUGAGGCAGAUGAUGGAGGCUACAUCUGGUAGAUAGCCCUCGACGGCCUCGGCAGGCCAGGGUGCCGACGGCCAGAAAGACAGGCCAGAAGAGACCUGGACAACAGCAGGCAACUUAGCAAAUGGAUCCGGAAGUCAGUGCGGAGGACCCUGGCUCCAGUGGGGGAGGACUGGGGACACACGCUACACACAUACACACAUAUGAGAACACACACAUACAUGUGAGAUGUGACACACACAUCUCUUGCGGUCGCACUAGUGUGGAAUUCUCGGGUGUCAAGG
B5: ENSMUSG00000058297.1|Spock2 (ssRNA)
RNA: GGGAGUUCUACAGUCCGACGAUCGCUUCGAUAUCCGCAUGCUAGGAGGAUGAGGAAGAAAAGGAGACAGAAGAGGCAGGGGAGGAGGCCGAGGAGGAGGAGGGUGAGGCGGGUGAGGCAGAUGAUGGAGGCUACAUCUGGUAGAUAGCCCUCGACGGCCUCGGCAGGCCAGGGUGCCGACGGCCAGAAAGACAGGCCAGAAGAGACCUGGACAACAGCAGGCAACUUAGCAAAUGGAUCCGGAAGUCAGUGCGGAGGACCCUGGCUCCAGUGGGGGAGGACUGGGGAGUGUGGCUUGUGUGUACUCUUGCGGUCGCACUAGUGUGGAAUUCUCGGGUGUCAAGG
B6: ENSMUSG00000058297.10|Spock2 (ssRNA)
RNA: GGGAGUUCUACAGUCCGACGAUCGCUUCGAUAUCCGCAUGCUAGGAGGGUGAGGCGGGUGAGGCAGAUGAUGGAGGCUACAUCUGGUAGAUAGCCCUCGACGGCCUCGGCAGGCCAGGGUGCCGACGGCCAGAAAGACAGGCCAGAAGAGACCUGGACAACAGCAGGCAACUUAGCAAAUGGAUCCGGAAGUCAGUGCGGAGGACCCUGGCUCCAGUGGGGGAGGACUGGGGAGUGUGGCUUGUGUGUAUGUGUGAUAUGAGAUGUGUGUGUAUGAUGUGAGAUGUGAGUGUGUGAUGUGAGACUCUUGCGGUCGCACUAGUGUGGAAUUCUCGGGUGUCAAGG
B7: ENSMUSG00000058297.4|Spock2 (ssRNA)
RNA: GGGAGUUCUACAGUCCGACGAUCGCUUCGAUAUCCGCAUGCUAGGAGACAGAAGAGGCAGGGGAGGAGGCCGAGGAGGAGGAGGGUGAGGCGGGUGAGGCAGAUGAUGGAGGCUACAUCUGGUAGAUAGCCCUCGACGGCCUCGGCAGGCCAGGGUGCCGACGGCCAGAAAGACAGGCCAGAAGAGACCUGGACAACAGCAGGCAACUUAGCAAAUGGAUCCGGAAGUCAGUGCGGAGGACCCUGGCUCCAGUGGGGGAGGACUGGGGAGUGUGGCUUGUGUGUAUGUGUGAUAUGAGAUGUGCUCUUGCGGUCGCACUAGUGUGGAAUUCUCGGGUGUCAAGG
B8: ENSMUSG00000058297.6|Spock2 (ssRNA)
RNA: GGGAGUUCUACAGUCCGACGAUCGCUUCGAUAUCCGCAUGCUAGGCAGGGGAGGAGGCCGAGGAGGAGGAGGGUGAGGCGGGUGAGGCAGAUGAUGGAGGCUACAUCUGGUAGAUAGCCCUCGACGGCCUCGGCAGGCCAGGGUGCCGACGGCCAGAAAGACAGGCCAGAAGAGACCUGGACAACAGCAGGCAACUUAGCAAAUGGAUCCGGAAGUCAGUGCGGAGGACCCUGGCUCCAGUGGGGGAGGACUGGGGAGUGUGGCUUGUGUGUAUGUGUGAUAUGAGAUGUGUGUGUAUGAUGUCUCUUGCGGUCGCACUAGUGUGGAAUUCUCGGGUGUCAAGG
B9: ENSMUSG00000058297.8|Spock2|203:207;211:224;233:244 (ssRNA)
RNA: GGGAGUUCUACAGUCCGACGAUCGCUUCGAUAUCCGCAUGCUAGGCCGAGGAGGAGGAGGGUGAGGCGGGUGAGGCAGAUGAUGGAGGCUACAUCUGGUAGAUAGCCCUCGACGGCCUCGGCAGGCCAGGGUGCCGACGGCCAGAAAGACAGGCCAGAAGAGACCUGGACAACAGCAGGCAACUUAGCAAAUGGAUCCGGAAGUCAGUGCGGAGGACCCUGGCUCCAGUGGGGGAGGACUGGGGACACACGCUACACACAUACACACAUAUGAGAACACACACAUACAUGUGAGAUGUGAGUGCUCUUGCGGUCGCACUAGUGUGGAAUUCUCGGGUGUCAAGG
B10: ENSMUSG00000058297.9|Spock2 (ssRNA)
RNA: GGGAGUUCUACAGUCCGACGAUCGCUUCGAUAUCCGCAUGCUAGGAGGAGGAGGGUGAGGCGGGUGAGGCAGAUGAUGGAGGCUACAUCUGGUAGAUAGCCCUCGACGGCCUCGGCAGGCCAGGGUGCCGACGGCCAGAAAGACAGGCCAGAAGAGACCUGGACAACAGCAGGCAACUUAGCAAAUGGAUCCGGAAGUCAGUGCGGAGGACCCUGGCUCCAGUGGGGGAGGACUGGGGAGUGUGGCUUGUGUGUAUGUGUGAUAUGAGAUGUGUGUGUAUGAUGUGAGAUGUGAGUGUGUGAUCUCUUGCGGUCGCACUAGUGUGGAAUUCUCGGGUGUCAAGG
B11: ENSMUSG00000031028.199|Tub (ssRNA)
RNA: GGGAGUUCUACAGUCCGACGAUCGCUUCGAUAUCCGCAUGCUAACCUGCUAGGGUCUAUUCUGCAUGUCCUUUCUCUUCCCAGUUCCAGAGAUGAAACCCCUCCGAGUUAAUGUAUAAGGUUGGAAACCUUUCAGUAGGGAAUCAGGCAGUUCCCUGUUGAAAGUUGUCUGAGUUUUUGCACACCAUUCUGAUCUGAUGUGGCCUGUGCCUGGCUCCUCUAUGAGGACUUCGAGCUGUGCACAGACCUUAGCAGGACCACUGCACACUUUGUGUCUGUGUGACAGGCAGCCCAAGGGUUCUGGCUCUUGCGGUCGCACUAGUGUGGAAUUCUCGGGUGUCAAGG
B12: ENSMUSG00000090935.60|Synj2bp (ssRNA)
RNA: GGGAGUUCUACAGUCCGACGAUCGCUUCGAUAUCCGCAUGCUAAUUACCUGCACCUGGAUAUGGGACAGUAGGCUUUUACACUGUUCUUGUGAAUAGGUUUGUAAGCUUCAAAGUCUGCUUUACUUUAUCUUCUGUUAUGAUUGCCUUUGUCAGCAUAGGCAGGAGUCCUUUAGGAUUUCUGCCUAUCAGUAAAAGAAGUAUGUAACCCAAGUUCUACCUUCAGUGGAUUAAAGUUUCAUUAAGUGAAAAUGGAAAGAAAGUAGAAUUACUUGGUAAGAGGCCAAAUGAGGAUACAGAGGCUGCUCUUGCGGUCGCACUAGUGUGGAAUUCUCGGGUGUCAAGG
B13: ENSMUSG00000042529.476|Kcnj12 (ssRNA)
RNA: GGGAGUUCUACAGUCCGACGAUCGCUUCGAUAUCCGCAUGCUAAGAUGUAGGCAACAAGACUAGACCACAUUAAAUGCAUUUUGAUCUCUUUGAAUGCUACUGUGUUGAGAUGUGCGUCUCACUGGCCUCUGCCUGCCUCUCCCGCCUGCGGAGCACUUACACUUCCUGGGGCCCCUGCAGCUGGACCAUGUACAGGGCUCCCUGGGGCUUGUCCUCAGGGGCAGAGAAGGACAUGGUGGCAGCAGCACUGAGAACAGGAGCAUGGCCUCUCUCAGACCCCAGGGCAGUCAUUCAGUCUUUUCCUCUUGCGGUCGCACUAGUGUGGAAUUCUCGGGUGUCAAGG

Over roughly 9,900 sequences, “r (bound/input frequency ratio)” has its median near 0.7; the highest 2% begin near 6.5. Many of the other results were omitted from the sample, so the highest values are more common in it than they were.

This assay deals with TDP-43 (Homo sapiens, UniProt Q13148 1-414). Kind of assay: RNA Bind-n-Seq with designed 260-mer pool; 25 mM Tris-HCl, 150 mM KCl, 3 mM MgCl2, BSA (printed 500 mg/mL), 20 units/mL SUPERase IN; pH not stated; 500 nM RNA pool, 1 h, 4 C; TDP-43 5, 50, 500 nM; high values mean tight binding. Particulars: protein: recombinant; tags: SBP (GST cleaved off with PreScission; pGEX-GST-SBP). The procedure, abridged: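 In 25 mM Tris-HCl, 150 mM KCl, 3 mM MgCl2, BSA and SUPERase IN, 500 nM of an in vitro-transcribed 260-nt 3′ UTR oligo pool was incubated for 1 h at 4 °C with SBP-tagged TDP-43 (5, 50 or 500 nM) captured on streptavidin beads. RNA remaining after washes was biotin-eluted, reverse transcribed, PCR-amplified and sequenced. Binding, R, is the bound-sample abundance of each oligo, normalized to mapped reads, divided by its abundance in input. Each duplicate used a separate, independent protein batch.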
Chain of TDP-43 (Q13148 whole entry): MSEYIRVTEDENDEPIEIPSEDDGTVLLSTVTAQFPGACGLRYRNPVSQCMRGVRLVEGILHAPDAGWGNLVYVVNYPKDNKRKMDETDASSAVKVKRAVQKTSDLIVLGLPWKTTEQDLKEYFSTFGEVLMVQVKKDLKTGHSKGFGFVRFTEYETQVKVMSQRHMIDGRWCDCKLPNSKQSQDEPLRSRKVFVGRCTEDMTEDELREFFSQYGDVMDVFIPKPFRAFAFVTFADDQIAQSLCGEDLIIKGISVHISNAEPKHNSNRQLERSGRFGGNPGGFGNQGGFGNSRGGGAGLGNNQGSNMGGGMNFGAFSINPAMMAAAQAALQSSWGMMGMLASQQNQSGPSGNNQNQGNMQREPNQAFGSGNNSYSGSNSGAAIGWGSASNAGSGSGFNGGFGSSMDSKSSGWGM
As to B1, the binding signal is 0.587 R (bound/input frequency ratio).

Turning to B2, the binding signal was 6.51 R (bound/input frequency ratio).

With B3, the binding signal was 5.88 R (bound/input frequency ratio).

With B4, the binding signal is 2.81 R (bound/input frequency ratio).

Regarding B5, the binding signal is 3.54 R (bound/input frequency ratio).

Turning to B6, the binding signal is 6.91 R (bound/input frequency ratio).

For B7, the binding signal is 6.81 R (bound/input frequency ratio).

Regarding B8, the binding signal was 4.92 R (bound/input frequency ratio).

With B9, the binding signal was 2.32 R (bound/input frequency ratio).

B10: the binding signal is 5.99 R (bound/input frequency ratio).

In the case of B11, the binding signal was 1.55 R (bound/input frequency ratio).

As to B12, the binding signal was 0.778 R (bound/input frequency ratio).

As for B13, the binding signal was 0.564 R (bound/input frequency ratio).
